Several values for one entry are separate records, joined by “and”; a condition that tells them apart may be missing. Equal entries are not always repeated.
What follows are compounds tested against PARP1 L713F-nLuc biosensor (HCT116) (UniProt P09874) (assay: PARP1 L713F-nLuc/akaLuc ratio relative to DMSO control (biosensor stabilization) (fold change); higher = more PARP1 biosensor stabilization (target engagement / stabilizer), active = hit call of the paper). Conditions: stock concentration (mM; final µM = stock mM x 1): 10; 24 h;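 active = log2 fold change beyond 2 SD from the library mean after excluding viability outliers; inactive = within 2 SD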.
Chain of PARP1 L713F-nLuc biosensor (HCT116) (P09874 whole entry L713F, looked up): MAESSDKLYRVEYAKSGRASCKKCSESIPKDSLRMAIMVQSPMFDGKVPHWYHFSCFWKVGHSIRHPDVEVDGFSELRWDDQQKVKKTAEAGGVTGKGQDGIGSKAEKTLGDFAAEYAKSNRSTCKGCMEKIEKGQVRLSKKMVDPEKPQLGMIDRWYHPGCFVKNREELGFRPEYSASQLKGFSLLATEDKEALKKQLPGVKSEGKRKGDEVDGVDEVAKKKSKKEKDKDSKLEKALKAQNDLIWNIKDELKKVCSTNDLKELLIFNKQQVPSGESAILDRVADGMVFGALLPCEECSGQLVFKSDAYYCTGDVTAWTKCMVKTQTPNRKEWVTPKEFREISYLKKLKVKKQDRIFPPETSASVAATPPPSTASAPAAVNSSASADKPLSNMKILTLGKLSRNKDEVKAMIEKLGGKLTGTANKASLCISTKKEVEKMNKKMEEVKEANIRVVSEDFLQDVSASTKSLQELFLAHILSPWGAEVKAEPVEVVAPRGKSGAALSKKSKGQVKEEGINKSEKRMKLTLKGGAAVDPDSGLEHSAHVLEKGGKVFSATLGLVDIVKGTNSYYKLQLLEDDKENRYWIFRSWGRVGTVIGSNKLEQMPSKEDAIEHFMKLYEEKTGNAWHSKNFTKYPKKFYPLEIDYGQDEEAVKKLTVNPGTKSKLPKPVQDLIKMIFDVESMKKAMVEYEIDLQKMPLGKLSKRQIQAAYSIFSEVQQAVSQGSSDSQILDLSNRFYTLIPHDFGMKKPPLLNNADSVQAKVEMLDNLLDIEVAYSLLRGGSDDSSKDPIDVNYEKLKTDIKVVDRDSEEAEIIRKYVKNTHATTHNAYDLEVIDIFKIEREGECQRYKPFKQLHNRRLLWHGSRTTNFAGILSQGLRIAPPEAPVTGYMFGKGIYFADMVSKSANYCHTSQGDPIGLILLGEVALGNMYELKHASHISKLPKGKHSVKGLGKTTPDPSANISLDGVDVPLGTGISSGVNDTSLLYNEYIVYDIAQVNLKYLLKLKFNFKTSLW

Structure (SMILES) | PARP1 L713F-nLuc/akaLuc ratio
CS(=O)(=O)N1CCN(Cc2cc3nc(-c4cccc5[nH]ncc45)nc(N4CCOCC4)c3s2)CC1 [Pictilisib (GDC-0941)] | 0.659 (inactive)
COc1ccccc1C(=O)Nc1cc2c(cc1N1CCCC1)n(C)c(=O)n2C | 0.797 (inactive)
C=CC(=O)Nc1cccc(Nc2nc(Nc3ccc(N4CCN(C(C)=O)CC4)cc3OC)ncc2C(F)(F)F)c1 [Rociletinib (CO-1686, AVL-301)] | 0.886 (inactive)
Cn1nnc2c(C(N)=O)ncn2c1=O [Temozolomide] | 0.833 (inactive)
CC(C)N(CCCNC(=O)Nc1ccc(C(C)(C)C)cc1)C[C@H]1O[C@@H](n2cc(Br)c3c(N)ncnc32)[C@H](O)[C@@H]1O | 0.82 (inactive) and 0.934 (inactive)
COc1nc(Nc2cc(S(C)(=O)=O)ccc2N[C@@H](c2cccc3c2OC(F)(F)O3)c2ncccc2Cl)nc(N2CCNCC2)n1 | 0.707 (inactive)
O=C(NC[C@H](O)CN1CCc2ccccc2C1)c1ccnc(NC2CCC2)c1 | 0.738 (inactive)
CC(=O)Nc1ccc(C(=O)Nc2ccc(F)cc2N)cc1 | 0.984 (inactive)
CNc1cc(Nc2cccn(-c3ccccn3)c2=O)nn2c(C(=O)N[C@@H]3C[C@@H]3F)cnc12 | 0.72 (inactive)
CONC(=O)c1ccccc1Nc1cc(Nc2cc(C)nn2C(C)C)ncc1Cl | 0.987 (inactive)
COc1cc2c(NC3CCN(C)CC3)nc(N3CCCN(C)CC3)nc2cc1OCCCN(C)C | 0.782 (inactive)
CN(C)CCCn1cc(C2=C(c3c[nH]c4ccccc34)C(=O)NC2=O)c2ccccc21 [Bisindolylmaleimide I] | 26.8 (active)
O=C(/C=C/c1ccc(O)c(O)c1)c1ccc(O[C@@H]2O[C@H](CO)[C@@H](O)[C@H](O)[C@H]2O)c(O)c1O [Marein] | 0.984 (inactive)
Cc1ccc(Oc2nc3cc(-c4ccc5c(ccn5C)c4)c(Cl)cc3[nH]2)cc1C(=O)O | 0.541 (inactive)
N#Cc1cc2cc(CN3CCC(Nc4ncnc5sc(CC(F)(F)F)cc45)CC3)ccc2[nH]1 | 1.05 (inactive)
CCCCCC1CC1CC1CC1CCCCCCCC(=O)O (stereo unspecified) | 1.14 (inactive)

Structure (SMILES) | PARP1 L713F-nLuc/akaLuc ratio
CN(Cc1cnc2nc(N)nc(N)c2n1)c1ccc(C(=O)N[C@@H](CCC(=O)O)C(=O)O)cc1 [Methotrexate] | 0.755 (inactive)
Nc1ncn([C@@H]2O[C@H](CO)[C@@H](O)[C@H]2O)c(=O)n1 [5-Azacytidine] | 2.35 (inactive)
Cc1cnc(-c2ccccc2C(C)C)nc1NCc1ccc(-n2ccnn2)cc1 | 0.718 (inactive)
COc1ccc2[nH]cc(/C=C3\C(=O)Nc4ccc(NC(=O)CCN5CCCCC5)cc43)c2c1 | 0.931 (inactive)
N#CC[C@H](C1CCCC1)n1cc(-c2ncnc3[nH]ccc23)cn1 [Ruxolitinib (S enantiomer)] | 1.63 (inactive)
COc1cc2c(NC3CCN(C4CCCCC4)CC3)nc(N3CCCN(C(C)C)CC3)nc2cc1OCCCN1CCCCC1 | 0.886 (inactive)
O=c1c(-n2ccnn2)c[nH]n1-c1cc(N2CCOCC2)ncn1 [Molidustat] | 0.788 (inactive)
Cc1ccc(C(=O)Nc2ccc(Oc3cc4cnn(C)c4cc3-c3cn[nH]c3)c(F)c2)c(=O)n1-c1ccc(F)cc1 | 1.52 (inactive)
C/C(=N\NC(=O)c1cccc(S(=O)(=O)N2CCN(C)CC2)c1)c1cc(Cl)ccc1O [Seclidemstat] | 0.552 (inactive)
CCc1cccc(CC)c1NC(=O)N1Cc2[nH]nc(NC(=O)c3ccc(N4CCN(C)CC4)cc3)c2C1 | 0.92 (inactive)
CC[C@@](C)(Nc1ccnc(-c2c[nH]c3ncccc23)n1)C(=O)NCC(F)(F)F [Decernotinib] | 0.707 (inactive)
Cc1cc(C)c(CNC(=O)c2cc(-c3ccc(N4CCN(C)CC4)nc3)cc3c2c(C)cn3C(C)C)c(=O)[nH]1 | 1.47 (inactive)
CN1C[C@@H](Nc2cnn(C)c(=O)c2Br)C[C@@H](c2ccccc2)C1 | 0.711 (inactive)
COc1ccc(-c2c(-c3ccc(C#N)c(F)c3)nc(N3CCC(N)CC3)n(C)c2=O)cc1F [Pulrodemstat (benzenesulfonate)] | 1.26 (inactive)
COc1cc(Nc2ncc(F)c(Nc3ccc4c(n3)N(COP(=O)(O)O)C(=O)C(C)(C)O4)n2)cc(OC)c1OC [Fostamatinib (R788)] | 0.614 (inactive)

Source: the supplement of paper PMC11624193, “Coupling cellular drug-target engagement to downstream pharmacology with CeTEAM” (Nature Communications, 2024)
